Results reported in PubChem BioAssay (NCATS).
Values joined by “and” are separate entries in the source; they are usually repeats but may differ in a detail not shown here. Identical values can stand only once. Records with an inconclusive call do not appear. Where a structure was tested more than once in an assay, its records may differ in their call. Active and inactive are the calls of the source. Unless noted, the call rests on the fitted dose curve; in most records, active means well fitted curve in the direction sought with a large enough effect; inconclusive means small, poorly fitted or top-dose-only effect, or another doubt; inactive means no such curve, though single readings can be large; an effect the other way counts as inactive or inconclusive.

How the values were obtained:
[1] = biological target: Peroxisome proliferator-activated receptor alpha (Homo sapiens) (UniProt Q07869); test: qHTS assay for small molecule agonists of the peroxisome proliferator-activated receptor alpha (PPARalpha) signaling pathway (AID 651778); details: PathHunter PPARalpha complementation, chemiluminescence, 6 h; active compounds read high; further: % of control where 0% means no effect
Sequence of Peroxisome proliferator-activated receptor alpha (Homo sapiens) (Q07869 whole entry, looked up): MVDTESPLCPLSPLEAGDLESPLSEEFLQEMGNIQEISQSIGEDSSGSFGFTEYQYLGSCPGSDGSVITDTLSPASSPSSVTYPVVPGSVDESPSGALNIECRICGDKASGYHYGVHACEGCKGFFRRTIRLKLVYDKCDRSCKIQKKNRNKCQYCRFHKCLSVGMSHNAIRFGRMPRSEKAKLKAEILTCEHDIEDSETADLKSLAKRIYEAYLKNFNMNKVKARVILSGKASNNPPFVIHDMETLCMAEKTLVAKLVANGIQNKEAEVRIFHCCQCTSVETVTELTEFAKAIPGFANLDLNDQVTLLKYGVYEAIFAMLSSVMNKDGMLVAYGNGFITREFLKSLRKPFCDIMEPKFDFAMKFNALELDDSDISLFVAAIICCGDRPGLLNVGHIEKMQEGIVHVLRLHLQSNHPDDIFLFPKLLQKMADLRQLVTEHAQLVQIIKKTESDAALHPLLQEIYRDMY
Outline: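 Chemiluminescence from complemented enzyme reported PPARalpha activation in cells after 6 hr of compound treatment at 37 C. The detection reagent was incubated for 60 min at room temperature, and compounds were scored as agonists.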

[2] = qHTS assay for small molecule antagonists of the retinoid-related orphan receptor gamma (ROR-gamma) signaling pathway - cell viability counter screen (AID 720652; active means well fitted curve in the direction sought with a large enough effect in the repeat runs; an effect the other way counts as inactive or inconclusive;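 further: compound exposure lasted 16 hr before ATP read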; further: potency means the concentration at half of the fitted maximal effect); details: RORgamma reporter cell line viability counter screen; series mostly up to 92.2 µM
Outline: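 CHO cells carrying TET-inducible ROR and RORE-luciferase reporter, plated 5 hr, then dosed with compound plus doxycycline. After 16 hr at 37 C, viability read as intracellular ATP by CellTiter-Glo luminescence.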

[3] = qHTS Assay for Identifying Gametocytocidal Compounds (AID 743244); further: potency means the concentration at half of the fitted maximal effect;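 on max response: on the % scale 0 is the no-effect control and ±100 the full control effect; actives lower the fluorescent signal which means gametocytes are killed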; details: P. falciparum 3D7 stage III-V gametocytes, alamarBlue, 72 h; max response: active compounds read low
Outline: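 P. falciparum 3D7 stage III–V gametocytes (20,000 cells/well) were exposed to compounds for 72 h at 37 °C, 5% CO2. AlamarBlue was then added for 24 h; decreased resorufin fluorescence (Ex 525/Em 598 nm) indicated loss of viability.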

[4] = qHTS assay for cell viability of HEK293 cells (AID 743288); details: ATP luminescence (CellTiter-Glo), 18 h, active compounds read low; further: on the % scale 0 is the no-effect control and ±100 the full control effect; nearly all actives have a fitted effect of over 50% in size
Outline: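 The Tox21 protocol used parental HEK293 cells treated for 18 h at 37 C with compounds delivered by pintool; ATP-coupled luminescence after 30 min at room temperature gave viability.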

[5] = qHTS assay for cell viability of the p53RE-bla HCT-116 cell line (AID 743292); details: p53RE-bla HCT-116 viability, ATP luminescence, 16 h; series mostly up to 95 µM; further: nearly all actives have a fitted effect of over 55% in size; further: potency means the concentration at half of the fitted maximal effect
Outline: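 HCT-116 p53RE-bla cells seeded 4,000/well; 5 h at 37 C; compound (DMSO) added; 16 h at 37 C; CellTiter-Glo added, 30 min RT; luminescence read.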

[6] = qHTS assay for small molecule agonists of the antioxidant response element (ARE) signaling pathway measured by Nrf2-dependant transcriptional activity (AID 720636; active means well fitted curve in the direction sought with a large enough effect in the repeat runs; an effect the other way counts as inactive or inconclusive;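 further: HepG2 cells with an ARE-driven luciferase reporter; % of control where 0% means no effect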); details: ARE-luc HepG2, Nrf2 luciferase reporter, 16 h; series mostly up to 92.4 µM
Outline: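 Cells: ARE-luc HepG2 with Nrf2-responsive luciferase. Medium contained 1% dialyzed FBS. Compound exposure lasted 16 hr at 37 C and 5% CO2, followed by ONE-Glo luciferase detection.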

[7] = biological target: T1, Hexokinase-4 (Homo sapiens) + Glucokinase regulatory protein (Homo sapiens) (UniProt P35557+Q14397); test: qHTS assay for inhibitors of recombinant human GCK-GKRP interaction: Diaphorase-coupled assay (AID 743205); details: G6PDH/diaphorase resorufin fluorescence; series mostly up to 57.5 µM
T1 sequence (P35557 whole entry, looked up): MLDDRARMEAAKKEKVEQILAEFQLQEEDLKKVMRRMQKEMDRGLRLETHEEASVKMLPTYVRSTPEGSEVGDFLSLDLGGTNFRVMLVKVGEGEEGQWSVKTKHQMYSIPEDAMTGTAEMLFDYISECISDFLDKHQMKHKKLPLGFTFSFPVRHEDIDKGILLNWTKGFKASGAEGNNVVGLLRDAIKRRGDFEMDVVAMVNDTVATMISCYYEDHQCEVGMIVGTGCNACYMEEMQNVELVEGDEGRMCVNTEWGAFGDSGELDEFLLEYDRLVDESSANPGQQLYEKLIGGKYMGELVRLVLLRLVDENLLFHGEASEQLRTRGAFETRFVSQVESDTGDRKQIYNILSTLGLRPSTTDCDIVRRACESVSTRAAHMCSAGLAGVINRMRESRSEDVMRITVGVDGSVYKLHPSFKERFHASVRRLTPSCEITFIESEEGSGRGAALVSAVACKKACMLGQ
T1 sequence (Q14397 whole entry, looked up): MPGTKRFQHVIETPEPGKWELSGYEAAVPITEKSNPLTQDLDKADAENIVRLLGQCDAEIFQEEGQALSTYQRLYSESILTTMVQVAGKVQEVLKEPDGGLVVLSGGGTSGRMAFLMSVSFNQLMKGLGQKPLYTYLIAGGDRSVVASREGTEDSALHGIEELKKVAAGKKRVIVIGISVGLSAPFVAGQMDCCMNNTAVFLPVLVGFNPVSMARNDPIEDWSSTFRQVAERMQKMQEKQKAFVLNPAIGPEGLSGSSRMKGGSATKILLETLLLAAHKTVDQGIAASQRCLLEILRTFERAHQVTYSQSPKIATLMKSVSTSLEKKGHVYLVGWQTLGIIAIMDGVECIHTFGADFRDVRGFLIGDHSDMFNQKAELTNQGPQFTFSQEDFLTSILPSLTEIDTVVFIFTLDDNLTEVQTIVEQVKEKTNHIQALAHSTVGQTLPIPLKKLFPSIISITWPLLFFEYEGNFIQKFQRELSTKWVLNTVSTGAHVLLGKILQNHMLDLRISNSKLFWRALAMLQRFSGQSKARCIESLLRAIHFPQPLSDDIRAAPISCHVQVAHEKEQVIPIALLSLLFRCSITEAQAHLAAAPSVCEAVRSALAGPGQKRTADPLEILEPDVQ
Outline: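 Inhibitors of the GCK–GKRP complex relieve GKRP suppression of GCK, detected through a G6PDH–diaphorase cascade reducing resazurin. Human GST-GCK and FLAG-GKRP are used at 10 nM with 5 mM glucose and 0.4 mM ATP.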

[8] = biological target: T1, Hexokinase-4 (Homo sapiens) + Glucokinase regulatory protein (Homo sapiens); test: qHTS assay for inhibitors of recombinant human GCK-GKRP interaction: ADP-Glo assay (AID 743206); details: ADP-Glo luminescence, 60 min, 0% = vehicle-only wells with enzyme present; series mostly up to 76.9 µM;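 further: plate controls were DMSO plus enzyme for no effect and no enzyme for full effect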
Outline: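 GST-GCK and FLAG-GKRP (15 nM each in the dispensed mix, with 2 uM S6P) react with 0.4 mM ATP and 5 mM glucose (final) in Hepes pH 7.6 for 60 min at room temperature. ADP is measured by ADP-Glo luminescence.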

[9] = biological target: T1, Hexokinase-4 (Homo sapiens) + Glucokinase regulatory protein (Homo sapiens); test: qHTS assay for inhibitors of recombinant human GCK-GKRP interaction: HTRF assay (AID 743207); details: recombinant GCK-GKRP HTRF binding, 60 min, with sorbitol-6-phosphate; series mostly up to 57.5 µM;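 further: 0% = DMSO with GCK present and -100% = DMSO wells lacking GCK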
Outline: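 Steps: dispense GCK–GKRP complex (5 nM each, GST- and FLAG-tagged) with 2 uM S6P; pin in compounds; add XL665/Eu-cryptate-labelled antibodies; incubate 60 min at room temperature; read time-resolved FRET at 665 and 615 nm.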

[10] = qHTS for Inhibitors of Ubiquitin-specific Protease USP2a Using CHOP2 as the Reporter: K633 Counterscreen (AID 652168); details: No-enzyme DiUb K48 IQF substrate fluorescence interference, kinetic; series mostly up to 57.5 µM; further: % of control where 0% means no effect
Outline: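 Cell-free interference counterscreen without USP2a: compounds pinned into enzyme-free buffer (20 mM Tris pH 8, 2 mM beta-mercaptoethanol, 0.05% Chaps), then DiUb K48-4IQF substrate added (100 nM stock); fluorescence read kinetically, Ex 525/Em 598.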

[11] = qHTS for Inhibitors of Ubiquitin-specific Protease USP2a Using CHOP2 as the Reporter: Cytotox Assay (AID 652170); details: HCT116 viability, CellTiter-Glo luminescence, 72 h; series mostly up to 46.1 µM;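 further: plate controls were DMSO-treated cells for no effect and wells without cells for full effect; nearly all actives have a fitted effect of over 70% in size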
Outline: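 HCT116 human colon cancer cells, 600 per well in DMEM with 10% FBS, exposed to compounds for 72 hr at 37 deg C. ATP measured by CellTiter-Glo luminescence, normalized to DMSO cells and no-cell background.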

[12] = biological target: Ubiquitin carboxyl-terminal hydrolase 2 (Homo sapiens) (UniProt O75604); test: qHTS for Inhibitors of Ubiquitin-specific Protease USP2a Using CHOP2 as the Reporter: K484 Substrate (AID 652173); details: USP2 cleavage of DiUb K48 IQF substrate, fluorescence; series mostly up to 57.5 µM;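 further: cleavage of internally quenched K48 di-ubiquitin substrate measured as rising fluorescence over time; nearly all actives have a fitted effect of over 70% in size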
Sequence of Ubiquitin carboxyl-terminal hydrolase 2 (Homo sapiens) (O75604 whole entry, looked up): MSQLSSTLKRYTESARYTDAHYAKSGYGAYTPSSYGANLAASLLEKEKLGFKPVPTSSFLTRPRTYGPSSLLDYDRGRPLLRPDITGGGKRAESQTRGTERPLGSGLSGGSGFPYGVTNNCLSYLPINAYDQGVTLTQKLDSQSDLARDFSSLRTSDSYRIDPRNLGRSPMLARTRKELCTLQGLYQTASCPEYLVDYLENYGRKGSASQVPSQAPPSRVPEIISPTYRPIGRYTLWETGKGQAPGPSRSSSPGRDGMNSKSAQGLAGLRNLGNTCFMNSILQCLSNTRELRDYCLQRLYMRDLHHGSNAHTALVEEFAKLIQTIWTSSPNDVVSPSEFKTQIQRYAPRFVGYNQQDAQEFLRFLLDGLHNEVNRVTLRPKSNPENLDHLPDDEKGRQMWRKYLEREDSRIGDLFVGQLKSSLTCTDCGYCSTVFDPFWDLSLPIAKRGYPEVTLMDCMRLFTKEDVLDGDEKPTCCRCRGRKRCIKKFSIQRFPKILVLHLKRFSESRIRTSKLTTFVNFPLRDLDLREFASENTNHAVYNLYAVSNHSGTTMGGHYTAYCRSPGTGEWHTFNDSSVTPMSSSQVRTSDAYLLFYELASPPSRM
Outline: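 USP2 (dispensed at 5 nM) was pinned with compounds, then DiUb K48 internally quenched fluorescent substrate (dispensed at 100 nM) was added. The buffer was 20 mM Tris pH 8, 2 mM beta-mercaptoethanol and 0.05% CHAPS. Cleavage was read kinetically as rising fluorescence, Ex 525/Em 598.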

[13] = qHTS for compounds that reverse cellular toxicity of Amyloid beta (A-beta) peptide in yeast: LOPAC Validation Assay (AID 720559); details: yeast expressing A-beta; series mostly up to 46.1 µM;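 further: plate controls were DMSO for no effect and equimolar ferric chloride plus clioquinol rescue for full effect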
Outline: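 Activity is expressed relative to DMSO and an equimolar ferric chloride/clioquinol mix. Compounds were pinned into medium with A-beta-expressing yeast, grown 48 hr at 30 C, then read by absorbance at 600 nm.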

[14] = qHTS for Activators of Parkin Expression: LOPAC Validation Assay (NLuc Reporter) (AID 720572;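 further: 0% = DMSO and 100% = positive control compound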); details: Parkin promoter NanoLuc reporter cells, luminescence; series mostly up to 46.1 µM
Outline: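 Parkin promoter-driven FLuc/NLuc neuronal reporter cells; 24 h plating, 7-pt dose response, 24 h at 37 C/5% CO2; FLuc then NanoLuc reagent, 10 min each, luminescence; DMSO/positive control normalized.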

NC(=O)N/N=C/c1ccc([N+](=O)[O-])o1
active: Potency [3] 35.5 µM
inactive: max response [1] 0.128% and 1.29% | Potency [2] | max response [3] 4.19% | max response [4] -5.04% and -17.6% | Potency [5]

O=C1O[C@H]([C@@H](O)CO)C(O)=C1O
inactive: max response [1] -1.42% and -0.305% | outcome [6] | Potency [2] | max response [3] -4.25% and 24.7% | max response [4] -2.8% and 5.16% | Potency [5]

Cc1c(O)cccc1C(=O)N[C@@H](CSc1ccccc1)[C@H](O)CN1C[C@H]2CCCC[C@H]2C[C@H]1C(=O)NC(C)(C)C
active: Potency [2] 66.8 µM | Potency [5] 28.2 µM
inactive: max response [1] -6.84% | outcome [6]

Cc1cccc(Nc2cc(Cl)nc(SCC(=O)O)n2)c1C
inactive: max response [1] -1.35% | outcome [6] | max response [3] -1.09% | max response [4] -9.34% | Potency [5]

Cc1cc(CC(=O)O)n(C)c1C(=O)c1ccc(Cl)cc1
inactive: max response [1] -2.08% | outcome [6] | Potency [2] | max response [3] 5.09% and -10.7% | max response [4] 2.85% | Potency [5]

CCCCC(CC)COC(=O)c1ccccc1O (stereo not given)
inactive: max response [1] 0.691% | outcome [6] | max response [4] -7.63% | Potency [5]

O=S(=O)(O)NC1CCCCC1
inactive: max response [1] -1.02% | outcome [6] | max response [3] -6.77% | max response [4] -0.923% | Potency [5]

CN(C)CCOC(C)(c1ccccc1)c1ccccn1 (stereo not given)
inactive: max response [1] -0.887% | outcome [6] | outcome [7] | outcome [8] | outcome [9] | max response [3] 7.8% | max response [4] -4.19% | Potency [5]

O=C1c2c(O)cccc2Cc2cccc(O)c21
inactive: max response [1] -2.77% | outcome [6] | Potency [2] | max response [3] 12% | max response [4] -1.66% | Potency [5]

CC1(C)[C@@H]2CC[C@@]1(C)C(=O)C2
inactive: max response [1] 1.14% | outcome [6] | Potency [2] | max response [3] -6.95% | max response [4] -3.96% | Potency [5]

CC(O)CN(CCN(CC(C)O)CC(C)O)CC(C)O (stereo not given)
inactive: max response [1] -1.89% | outcome [6] | max response [3] 3.97% | max response [4] -9.37% | Potency [5]

COc1ccccc1O
inactive: max response [1] -1.16% and 0.39% and -4.81% | outcome [6] | Potency [2] | max response [3] -0.65% | max response [4] 2.42% and 2.72% and -4.36% | Potency [5]

CCCCCCCCCCCCOS(=O)(=O)O
inactive: max response [1] 11.8% and 23.9% and 3.99% | outcome [6] | Potency [2] | max response [4] -2.66% [middle of 4 runs] | Potency [5]

NCCNCCNCCN
inactive: max response [1] -1.93% | outcome [6] | Potency [2] | max response [4] -5.67% | Potency [5]

CC12CCC(CC1)C(C)(C)O2
inactive: max response [1] -0.195% | outcome [6] | Potency [2] | max response [3] 7.91% | max response [4] 4.94% | Potency [5]

Nc1ccc(S(=O)(=O)Nc2nccs2)cc1
inactive: max response [1] -1.3% | outcome [10] | outcome [11] | outcome [12] | outcome [6] | Potency [2] | max response [3] 3.15% | max response [4] -1.59% | Potency [5]

Oc1cccc(O)c1
inactive: max response [1] -10.6% | outcome [6] | max response [4] 11.8% | Potency [5]

CC(O)COc1ccccc1 (stereo not given)
inactive: max response [1] -0.783% | outcome [6] | max response [4] 1.97% | Potency [5]

[Cl][In]([Cl])[Cl]
inactive: max response [1] -1.33% | Potency [2] | max response [3] -7.04% and -5.36% | max response [4] 7.88% | Potency [5]

CN(C)CCCN1c2ccccc2Sc2ccc(Cl)cc21
inactive: max response [1] -0.127% | outcome [13] | Potency [14] | outcome [6] | outcome [7] | outcome [8] | outcome [9] | max response [4] -23.7% | Potency [5]

C[C@]12CC[C@@H]3c4ccc(O)cc4CC[C@H]3[C@@H]1CCC2=O
inactive: max response [1] -1.03% | outcome [13] | Potency [14] | outcome [6] | outcome [7] | outcome [8] | max response [3] -6.45% and 30.5% | max response [4] -13% | Potency [5]

O=C1NS(=O)(=O)c2ccccc21
inactive: max response [1] 0.552% | outcome [6] | max response [4] 0.942% | Potency [5]

CC(CN1c2ccccc2Sc2ccccc21)N(C)C (stereo not given)
inactive: max response [1] -2.77% | outcome [13] | Potency [14] | outcome [6] | outcome [7] | outcome [8] | outcome [9] | max response [4] -10.5%
